{"source": "PubChem BioAssay (NCI)", "note": "Where “and” joins values, the source holds several entries; their conditions need not be identical. Equal entries are not always repeated. The panel holds about 83,000 compounds, 20% with a hit somewhere; the sample as a whole holds those more often.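 Growth was measured after 48 h exposure to one concentration of compound in 96-well plates. Values under 10 count as active.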 Values without a mark were called inactive. Calls of active or inactive are those of the source."}
{"system": "OVCAR-4 ovarian", "test": "NCI-60 one-dose screen, 48 h (100 = growth as untreated, 0 = no growth, -100 = all killed)", "conditions": "10 µM unless noted", "experimental": "Growth inhibition of the OVCAR-4 human tumor cell line is measured as a screen for anti-cancer activity. Cells are grown in 96 well plates and exposed to the test compound for 48 hours. Compounds are tested at a single concentration, which is 10^-5 M for most compounds. The reported endpoint is percent growth (GI% or GIPRCNT), where numbers from 0 - 100% represent growth inhibition, and numbers from -100% - 0 represent cell death. For example, a value of 40 represents 60% growth inhibition. A value of 0 means no net growth occurred over the course of the experiment. A value of -40 indicates 40% of cells at the beginning of the experiment died by the end of the experiment. A value of -100 means all cells are dead at the end of the experiment.\nNCI-60 Human Tumor Cell Lines Screen was performed using the standard one-dose NCI protocol, which is described in more detail at https://dtp.cancer.gov/discovery_development/nci-60/default.htm.\nCompounds with GIPRCNT values below 10 were considered active. Activity score was based on GIPRCNT using the following formula: […]\nScore is 0 for GIPRCNT values of 100 or above, 50 for GIPRCNT values of 0, and 100 for GIPRCNT values of -100."}
{"smiles": "OC(CC(c1ccccc1)c1cccc2ccccc12)(c1ccccc1)c1ccccc1", "note": "(stereo not given)", "growth": "81.3% and 75.7%"}
{"smiles": "O=c1[nH]c(=S)[nH]n1C(=S)n1[nH]c(=S)[nH]c1=O", "growth": "112%"}
{"smiles": "CC(=O)Oc1ccc(C(c2ccc(OC(C)=O)cc2)c2ccccn2)cc1", "growth": "-9.93% (active) and -15.5% (active)"}
{"smiles": "Cc1cc2ccccc2c2cc3ccccc3cc12", "growth": "94.5%"}
{"smiles": "CN(C)C(=S)N(C)C", "growth": "101%"}
{"smiles": "Cc1cnc(N)s1", "growth": "103%"}
{"smiles": "CC(=O)C[n+]1ccccc1Sc1ccc(Cl)cc1", "growth": "93.7%"}
{"smiles": "O=C(c1ccncc1)c1c(Cc2ccccc2)ccc2ccccc12", "growth": "82.7%"}
{"smiles": "O=C1C=CC(n2cc(F)c(=O)[nH]c2=O)O1", "note": "(stereo not given)", "growth": "74.9%"}
{"smiles": "CC(O)CCNC(c1ccccc1)C(O)c1ccccc1", "note": "(stereo not given)", "growth": "107%"}
{"smiles": "Nc1c(S(=O)(=O)O)cc(Br)c2c1C(=O)c1ccccc1C2=O", "growth": "101% and 111%"}
{"smiles": "C=CCN1C(=O)c2ccccc2C1=O", "growth": "107%"}
{"smiles": "Clc1ccc(/C=C/c2ccc3ccccc3n2)cc1", "growth": "79% and 88.3% and 86.5%"}
{"smiles": "CC(C)(C)C1=CC(=O)C(C(C)(C)C)=CC1=O", "growth": "93.3% and 118%"}
{"smiles": "CN(C)c1ccc(C(=N)c2ccc(N(C)C)cc2)cc1", "growth": "57.8% and 34.9%"}
{"smiles": "C/C=C(/C(=O)NC(N)=O)C(C)C", "growth": "119%"}
{"smiles": "CCCC(=O)Oc1ccc2ccccc2c1", "growth": "105%"}
{"smiles": "CCOC(C)=N", "growth": "100%"}
{"smiles": "COc1ccc(C(=O)C(O)c2ccc(OC)cc2)cc1", "note": "(stereo not given)", "growth": "103% and 102%"}
{"smiles": "N#Cc1c[nH]n2ccnc12", "growth": "118%"}
{"smiles": "O=C1Cc2ccccc2C(=O)N1", "growth": "63.4%"}
{"smiles": "CNc1ccc(O)cc1", "growth": "94.5% and 106%"}
{"smiles": "Cc1cc(O)c(C(C)C)cc1N=O", "growth": "109% and 111%"}
{"smiles": "CCC/C(=N/NC(N)=O)c1ccco1", "growth": "102%"}
{"smiles": "Nc1nc(=S)c2[nH]cnc2[nH]1", "growth": "25.1% and 44%"}
{"smiles": "CCOC(=O)C1=C(C)NC(C)=C(C(=O)OCC)C1", "growth": "101% and 90.2%"}
{"smiles": "CC1CCC(=O)N1c1ccc(N)cc1", "note": "(stereo not given)", "growth": "107%"}
{"smiles": "COc1ccc(CCO)cc1", "growth": "111%"}
{"smiles": "COc1ccc(/C=N/Nc2nc3ccccc3s2)cc1", "growth": "87.5%"}
{"smiles": "Clc1ccc2sc(-c3ccccc3)nc2c1", "growth": "81.5%"}
{"smiles": "CCCCNC(=O)c1ccccc1C", "growth": "104%"}
{"smiles": "Cc1onc(-c2c(F)cccc2Cl)c1-c1ncc(-c2ccc(Cl)cc2)o1", "growth": "80.9% and 47.9%"}
{"smiles": "CC(=O)Nc1ccc(OC(C)=O)cc1", "growth": "98.7%"}
{"smiles": "CCC(C)(O)CCC(C)(O)CC", "note": "(stereo not given)", "growth": "111%"}
{"smiles": "COCCCNC1=C(C#N)C(=O)NC(c2cccs2)S1", "note": "(stereo not given)", "growth": "93%"}
{"smiles": "CC1(CO)CCCC1NCCNC1CCCC1(C)CO", "note": "(stereo not given)", "growth": "90.4% and 101%"}
{"smiles": "NCCCCCC(=O)O", "growth": "116% and 103%"}
{"smiles": "CCN(CC)C(=S)SCCO", "growth": "113%"}
{"smiles": "CCC(C)NC(=O)c1ccccc1C", "note": "(stereo not given)", "growth": "109%"}
{"smiles": "S=c1ccc2ccccc2[nH]1", "growth": "104% and 108%"}
